The panel holds about 79,000 compounds, 15% with a hit somewhere; the sample as a whole holds those more often. Rule as the data show it: active = growth inhibition above about 70%; inactive = the rest.
How the values were obtained:
[1] = NCI Yeast Anticancer Drug Screen. Data for the rad50 strain (AID 155);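 also: 0% = growth of vehicle-only cultures of the same strain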; conditions: S. cerevisiae rad50 strain growth inhibition; at 50.0 µM; hits give high values
Outline: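 Yeast carrying a defined DNA repair defect were exposed to test compounds, and growth was compared with vehicle-treated controls to give percent inhibition.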

[2] = NCI Yeast Anticancer Drug Screen. Data for the mec2-1 strain (AID 157); conditions: S. cerevisiae mec2-1 strain, at 50.0 µM, hits give high values
Outline: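 Strain: mec2-1 (DNA repair/cell cycle alteration). Compound exposure, then growth measured; inhibition expressed relative to vehicle.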

[3] = NCI Yeast Anticancer Drug Screen. Data for the sgs1 mgt1 strain (AID 161);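 also: 0% = growth of cultures given vehicle only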; conditions: S. cerevisiae sgs1 mgt1 strain, at 50.0 µM, hits give high values
Outline: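 Test agents were incubated with a DNA-repair-mutant yeast strain. Growth was then read and compared against vehicle-treated controls.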

[4] = NCI Yeast Anticancer Drug Screen. Data for the cln2 rad14 strain (AID 165);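 also: 0% = growth equal to vehicle treated cultures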; conditions: S. cerevisiae cln2 rad14 strain, at 50.0 µM, hits give high values
Outline: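 Compounds are applied to the cln2 rad14 yeast strain, and growth is then compared with that of vehicle-treated cultures to give inhibition.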

[5] = NCI Yeast Anticancer Drug Screen. Data for the bub3 strain (AID 167); conditions: S. cerevisiae bub3 mutant strain, at 50.0 µM, hits give high values
Outline: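 Compounds were applied to a genetically altered yeast strain carrying a cell-cycle control defect. Growth inhibition was scored against vehicle-treated controls.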

[6] = NCI Yeast Anticancer Drug Screen. Data for the mlh1 rad18 strain (AID 175); conditions: S. cerevisiae mlh1 rad18 strain growth inhibition; at 50.0 µM; hits give high values
Outline: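 Read-out is yeast growth inhibition, calculated against vehicle-only controls. The compound was applied to a strain engineered with DNA damage repair alterations.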

Measured: growth inhibition

CSC1=N/C(=C\c2ccc(C)cc2)C(=O)N1
inactive: [1] -35.5% | [2] 0.3% | [3] 20.2% | [4] 0.85% | [5] -6.35% | [6] -10.5%

O=C1c2ccccc2C(=O)N1CNc1cccc(NCN2C(=O)c3ccccc3C2=O)c1
inactive: [1] -3.9% | [2] -11.7% | [3] -9.75% | [4] 16.1% | [5] 1.2% | [6] -2.15%

COc1ccc2nc3cc(Cl)ccc3c(NN3CCN(CCO)CC3)c2c1
inactive: [1] -24.1% | [2] -7.9% | [3] -20.1% | [4] 0.25% | [5] 2.3% | [6] -3.6%

COc1ccc2nc(-c3ccccc3)c(=O)[nH]c2c1
inactive: [1] 4.1% | [2] 13.8% | [3] 24.7% | [4] 12.6% | [5] 25.1% | [6] 10.5%

Nc1nc(N)nc(CCCCc2nc(N)nc(N)n2)n1
inactive: [1] -28.1% | [2] -16% | [3] -14.3% | [4] -15.7% | [5] -59.5% | [6] -21.5%

COc1ccccc1C1OC2=C(Nc3ccc(Cl)cc3N2)C1=O (stereo not given)
inactive: [1] -6.5% | [2] -17.8% | [3] -17.5% | [4] -7% | [5] -23.7% | [6] -2.95%

COC(=O)c1ccc(Cl)nc1
inactive: [1] 0.85% | [2] -8.6% | [3] -9.7% | [4] -6.75% | [5] -11.1% | [6] -10.3%

COc1cc(C(=O)NO)c(Br)c(OC)c1OC
inactive: [1] -3.5% | [2] 9.5% | [3] -4.35% | [4] -5.6% | [5] -7.2% | [6] -3.7%

CCOC(=O)NC(=O)c1cn(CCCOC(=O)CCCCCCCCCCC(=O)OCCCn2cc(C(=O)NC(=O)OCC)c(=O)n(C)c2=O)c(=O)n(C)c1=O
inactive: [1] -22.3% | [2] 8.3% | [3] -24.6% | [4] 15.3% | [5] -2.35% | [6] -19.4%

CC12C(=O)OC(=O)C1C1C=CC2C1 (stereo not given)
inactive: [1] 20.2% | [2] 6.15% | [3] -18.2% | [4] -64.5% | [5] -0.35% | [6] 5.05%

CC(C)(C)CI
inactive: [1] 15.6% | [2] 3.85% | [3] 7.65% | [4] 4.9% | [5] -11.2% | [6] -35.3%

CC(=O)c1cc(-c2ccccn2)c(=O)n2ccccc12
inactive: [1] 26.1% | [2] 15.5% | [3] -19.9% | [4] -0.3% | [5] 5.25% | [6] -4%

CN1CCC(c2ccccc2)(c2ccccc2)OC1c1ccccc1 (stereo not given)
inactive: [1] 1.65% | [2] -12.2% | [3] -7.85% | [4] 1.35% | [5] 8.85% | [6] -18.2%

Cc1[nH]c(=O)c(C#N)c(C)c1-c1ccccc1
inactive: [1] 16.8% | [2] -3.9% | [3] -4.9% | [4] 4.9% | [5] -0.75% | [6] 1.85%

O=C=Nc1cccc([N+](=O)[O-])c1
inactive: [1] -0.65% | [2] -5.7% | [3] -0.75% | [4] -5.05% | [5] -27.9% | [6] -40.5%

NC(=O)NCCSC1CCCCC1O (stereo not given)
inactive: [1] -23.1% | [2] -35% | [3] -28.4% | [4] 3.1% | [5] -64.5% | [6] 6.45%

COc1cccc2c1[C@@]1(C)C3C(=O)OC(C)(c4ccccc43)[C@@]1(C)C2=O (stereo not given in full)
inactive: [1] 39.4% | [2] 20.7% | [3] -7.45% | [4] 23.1% | [5] -4.1% | [6] 9.35%

Cc1cccc(I)c1
inactive: [1] -21.4% | [2] -24.4% | [3] -4.95% | [4] -2.1% | [5] -2.55% | [6] 17.2%

NC(=S)N/N=C(/CC(=O)c1ccc([N+](=O)[O-])cc1)C(=O)Nc1ncc([N+](=O)[O-])s1
inactive: [1] 51.9% | [2] 29% | [3] 30.1% | [4] 19.2% | [5] 53.2% | [6] 25.2%

COCc1cc(C(C)(C)C)cc(CNC2CCCCC2)c1O
inactive: [1] 16% | [2] 12.2% | [3] 27.1% | [4] 13.4% | [5] 12.5% | [6] 10.7%

Reference: PubChem BioAssay (NCI)
